Records with an inconclusive call do not appear. Values without a mark were called inactive. The source made the active and inactive calls. Calls come from the whole dose curve; as a rule, active = well fitted curve in the direction sought with a large enough effect in the repeat runs; inconclusive = weak or mixed curves; inactive = no such curve, though single readings can be large; an effect the other way counts as inactive or inconclusive.
Experiment: A CellTox Green Cytotoxicity Assay to monitor cytotoxicity in HepG2 cells - 40 hour (AID 1224879); note: nearly all actives have a fitted effect of over 40% in size; note: potency is the fitted concentration of half-maximal effect
Details: CellTox Green fluorescence; series mostly up to 76.8 µM; cytotoxicity increase: at the top concentration
In short: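 Fluorescent DNA-binding dye, 600 HepG2 cells/well, 5 h preincubation then compound in DMSO; same plates read at 0–40 h, 37 C.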
% is set by controls: 0 for no effect and ±100 for the full control effect.

| SMILES | cytotoxicity increase | Potency |
| --- | --- | --- |
| CN(C)Cc1ccccc1O | 7.15% | – |
| CC(CCc1ccccc1)NCC(O)c1ccc(O)c(C(N)=O)c1 (configuration not stated) | -1.36% | – |
| C#C[C@]1(O)CC[C@H]2[C@@H]3[C@H](C)CC4=C(CCC(=O)C4)[C@H]3CC[C@@]21C | 16% [at 35.3 µM] | – |
| COC(C)=O | -0.417% | – |
| CC1(C)CCC[C@]2(C)[C@H]3CC(=O)O[C@]3(C)CC[C@@H]12 | 27.3% | – |
| CC(C)(C)C1CCC(=O)CC1 | 15.1% | – |
| CC(C)CCOC(=O)/C=C/c1ccccc1 | -7.8% | – |
| Nc1ccc(Oc2ccc(Cl)cc2)cc1 | 13.5% | – |
| C=CCCC(=O)/C=C/C1C(C)=CCCC1(C)C (configuration not stated) | 20.4% | – |
| CCCC(=O)OCCc1ccccc1 | – | 49 µM (active) |
| O=C(O)c1cc(O)c2ccccc2c1O | – | 24.5 µM (active) |
| CC(C)(C)CC(C)(C)c1ccc(Nc2ccc(C(C)(C)CC(C)(C)C)cc2)cc1 | 2.12% [at 6.97 µM] | – |
| CC(C(=O)O)c1ccc2c(c1)[nH]c1ccc(Cl)cc12 (configuration not stated) | -5.01% [at 35.3 µM] | – |
| COc1cc2nc(N3CCN(C(=O)c4ccco4)CC3)nc(N)c2cc1OC | – | 10.4 µM (active) |
| OCC(F)(F)F | -0.773% | – |
| C=Cc1cccc(C)c1 | – | inactive |

| SMILES | cytotoxicity increase | Potency |
| --- | --- | --- |
| O=C(O)c1ccc2cc(C(=O)O)ccc2c1 | -4.89% | – |
| C[C@@H](O)[C@H](N)C(=O)O | 7.81% [at 15.8 µM] | – |
| Cc1ccc(C(C)C)cc2c(C)ccc1-2 | -10.7% [at 35.3 µM] | – |
| CCCCCCC1CCCC(=O)O1 (configuration not stated) | -12.1% | – |
| CC(CO)Oc1ccccc1 (configuration not stated) | -1.15% | – |
| CCC(CC)C(C)CCOC(C)=O (configuration not stated) | -2.28% | – |
| Cc1cccc(C)c1NC(=O)c1ccc(N)cc1 | -6.76% [at 35.3 µM] | – |
| Cc1c(C)c2c(c(C)c1OC(=O)c1cccnc1)CC[C@@](C)(CCC[C@H](C)CCC[C@H](C)CCCC(C)C)O2 | -16.2% [at 35.3 µM] | – |
| CC(C)(C)NSc1nc2ccccc2s1 | -8.12% | – |
| Oc1ccccc1O | 12.7% | – |
| CCC(=O)OC(=O)CC | -4.39% | – |
| CC(=O)Oc1cc2c(s1)CCN(C(C(=O)C1CC1)c1ccccc1F)C2 (configuration not stated) | -18.1% [at 35.3 µM] | – |
| O=C(/C=C/c1ccccc1)OC/C=C/c1ccccc1 | 0.0656% | – |
| OC/C=C/CO | -4.81% | – |
| CC(=O)CC(=O)Nc1ccc(S(=O)(=O)O)cc1 | -9.22% | – |
| O[C@@H]([C@H](O)[C@H](O)CBr)[C@H](O)CBr | -1.83% | – |

Experiment: qHTS RealTime-Glo MT Cell Viability Assay in HEK293 cells - 0 hour (AID 1224880); note: top concentration of the series differs between compounds; nearly all actives have a fitted effect of over 45% in size
Details: RealTime-Glo luminescence; series mostly up to 76.8 µM; activity change, negative = cytotoxicity: at the top concentration
In short: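 Measured as luminescence from the same continuously cultured HEK293 wells at successive time points (0, 8, 16, 24, 32, 40 h) after compound addition. Reagent present from seeding; dosing at 5 h; incubation 37 C.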

| SMILES | activity change, negative = cytotoxicity | Potency |
| --- | --- | --- |
| CN(C)Cc1ccccc1O | -4.94% | – |
| CC(CCc1ccccc1)NCC(O)c1ccc(O)c(C(N)=O)c1 (configuration not stated) | 23.3% | – |
| C#C[C@]1(O)CC[C@H]2[C@@H]3[C@H](C)CC4=C(CCC(=O)C4)[C@H]3CC[C@@]21C | -4.74% [at 35.3 µM] | – |
| COC(C)=O | -12.1% | – |
| CC1(C)CCC[C@]2(C)[C@H]3CC(=O)O[C@]3(C)CC[C@@H]12 | -0.283% | – |
| CC(C)(C)C1CCC(=O)CC1 | 20.1% | – |
| CC(C)CCOC(=O)/C=C/c1ccccc1 | 3.45% | – |
| Cc1ccc(C(=O)O)cc1 | 6.12% | – |
| Nc1ccc(Oc2ccc(Cl)cc2)cc1 | -6.05% | – |
| CCCC(=O)OC(C)(C)Cc1ccccc1 | -4.14% | – |
| C=CCCC(=O)/C=C/C1C(C)=CCCC1(C)C (configuration not stated) | -7.69% | – |
| CCCC(=O)OCCc1ccccc1 | -6.6% | – |
| CCCCOC(=O)CC | 5.82% | – |
| CC(C)(C)CC(C)(C)c1ccc(Nc2ccc(C(C)(C)CC(C)(C)C)cc2)cc1 | -8.12% [at 6.97 µM] | – |
| COc1cc2nc(N3CCN(C(=O)c4ccco4)CC3)nc(N)c2cc1OC | 4.25% [at 15.8 µM] | – |
| OCC(F)(F)F | 7.09% | – |
| C=Cc1cccc(C)c1 | – | inactive |
| O=C(O)c1ccc2cc(C(=O)O)ccc2c1 | -3.58% | – |

| SMILES | activity change, negative = cytotoxicity | Potency |
| --- | --- | --- |
| C[C@@H](O)[C@H](N)C(=O)O | -2.75% [at 15.8 µM] | – |
| Cc1ccc(C(C)C)cc2c(C)ccc1-2 | -2.78% [at 35.3 µM] | – |
| CCCCCCC1CCCC(=O)O1 (configuration not stated) | 3.53% | – |
| CC(CO)Oc1ccccc1 (configuration not stated) | -3.33% | – |
| CCC(CC)C(C)CCOC(C)=O (configuration not stated) | -1.49% | – |
| Cc1cccc(C)c1NC(=O)c1ccc(N)cc1 | 3.29% [at 35.3 µM] | – |
| Cc1c(C)c2c(c(C)c1OC(=O)c1cccnc1)CC[C@@](C)(CCC[C@H](C)CCC[C@H](C)CCCC(C)C)O2 | -2.04% [at 35.3 µM] | – |
| O=c1c(O)c(-c2ccc(O)cc2O)oc2cc(O)cc(O)c12 | -20% | – |
| CC(C)(C)NSc1nc2ccccc2s1 | -6.18% | – |
| Nc1ccc(C(=O)O)c(O)c1 | -0.425% [at 35.3 µM] | – |
| Oc1ccccc1O | – | inactive |
| CCC(=O)OC(=O)CC | -3.76% | – |
| CC(=O)Oc1cc2c(s1)CCN(C(C(=O)C1CC1)c1ccccc1F)C2 (configuration not stated) | -16.8% [at 35.3 µM] | – |
| O=C(/C=C/c1ccccc1)OC/C=C/c1ccccc1 | -8.28% | – |
| OC/C=C/CO | 5.43% | – |
| CC(=O)CC(=O)Nc1ccc(S(=O)(=O)O)cc1 | 25.1% | – |
| O[C@@H]([C@H](O)[C@H](O)CBr)[C@H](O)CBr | -2.48% | – |
